We go through 98 molecules from PubChem BioAssay AID628 (Vanderbilt High Throughput Screening Facility, 2007).

About 2,200 (3.4%) of roughly 64,000 compounds were called active. This is one part of a sample in which actives are shown more often than they occur.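 How the source made its calls: active means calcium fluorescence response, raw or row-and-column corrected B-score, differing from the plate sample mean either way at a set confidence level, mostly lower; inactive means the rest.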

For the test, the target named is Muscarinic acetylcholine receptor M1 (Rattus norvegicus) (UniProt P08482). Description: blocks the rat M1 muscarinic receptor response to acetylcholine (AID 628). As to conditions: CHO-M1 cells, Fluo-4 calcium, ACh EC80 antagonist mode; at 10 µM; active compounds read low.
Muscarinic acetylcholine receptor M1 (Rattus norvegicus), sequence (P08482 whole entry, looked up): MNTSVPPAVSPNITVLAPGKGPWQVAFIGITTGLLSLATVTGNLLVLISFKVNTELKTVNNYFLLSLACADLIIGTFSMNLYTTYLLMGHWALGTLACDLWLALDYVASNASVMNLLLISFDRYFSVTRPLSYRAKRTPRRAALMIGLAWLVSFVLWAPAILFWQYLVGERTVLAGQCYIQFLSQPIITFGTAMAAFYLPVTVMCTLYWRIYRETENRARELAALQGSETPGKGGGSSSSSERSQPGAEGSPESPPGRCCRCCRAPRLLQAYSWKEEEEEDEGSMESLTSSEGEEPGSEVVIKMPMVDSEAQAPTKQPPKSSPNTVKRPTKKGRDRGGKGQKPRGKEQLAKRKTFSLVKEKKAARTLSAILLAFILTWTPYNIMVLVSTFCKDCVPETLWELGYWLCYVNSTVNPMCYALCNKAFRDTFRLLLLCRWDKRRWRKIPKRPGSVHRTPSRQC
Consider `CN(C)CCCn1c(N)c(C#N)c2nc(C#N)c(C#N)nc21`, for which the B-score was -0.181 (inactive).

On to `O=C(CN1C(=O)CSc2ncccc21)N1CCOCC1`, for which the B-score is -0.0388 (inactive).

Turning to `Brc1ccc(Nc2c3c(nc4ncnn24)CCC3)cc1`, the B-score is 0.669 (inactive).

`Cc1ccnc(SCCn2c(N(C)Cc3ccccc3)nc3c2c(=O)n(C)c(=O)n3C)n1`: the B-score was 0.589 (inactive).

On to `Cc1cc(C)c2nc(SCCC#N)nc(C)c2c1`, for which the B-score was -0.0173 (inactive).

For `CCS(=O)(=O)n1nc(-c2ccc(OC)cc2)nc1SC`, the B-score is 0.364 (inactive).

With `Cc1ccc(-n2ncc3c(N4CCN(c5ccc(F)cc5)CC4)ncnc32)c(C)c1`, the B-score was -0.0379 (inactive).

Consider `Cc1cc(NC(=O)COn2nnc3ccccc32)no1`, for which the B-score is -0.00408 (inactive).

Take `CCOC(=O)CSc1nnc(NC(=O)c2cccc(S(=O)(=O)N3CCCCC3)c2)s1`: the B-score was -1.2 (inactive).

With `Cc1cc(C)c(C#N)c(SCc2[nH]nc3c2C(c2ccccc2)C(C#N)=C(N)O3)n1` (stereo not drawn), the B-score is 0.363 (inactive).

Consider `CCCCOc1ccc(C(C)(O)CCN2CCOCC2)cc1` (stereo not drawn), for which the B-score is -1.77 (active).

For the molecule `O=c1c2c(nc3n1CCCCC3)sc1c(O)cccc12`, the B-score was -0.992 (inactive).

Turning to `COc1ccccc1N1CCN(Cc2ccc(OC)c3ccccc23)CC1`, the B-score was 0.229 (inactive).

Turning to `COc1cc(OC)c(C(=O)NC2CCCCCC2)cc1OC`, the B-score is -1.64 (inactive).

Consider `COc1ccccc1N=C1SC(C)CN1C(=O)C1CCC1` (stereo not drawn), for which the B-score is 0.0033 (inactive).

Regarding `Cc1cc2cc(CN(Cc3cccs3)Cc3nnnn3CC3CCCO3)c(=O)[nH]c2cc1C` (stereo not drawn), the B-score is -0.714 (inactive).

Turning to `COc1ccccc1Cc1nc(-c2ccc(C)cc2)no1`, the B-score is 0.115 (inactive).

Regarding `Cc1ccc(S(=O)(=O)C(C#N)c2nc3ccccc3nc2N2CCCC2)cc1C` (stereo not drawn), the B-score was 0.0971 (inactive).

As for `COc1cc(-n2c(C)nc3cc(C(=O)NCc4ccco4)ccc32)cc(OC)c1OC`, the B-score is -0.0298 (inactive).

On to `COc1ccc(OC)c(NC(=O)Cn2c(=O)oc3ccccc32)c1`, for which the B-score is -0.343 (inactive).

On to `CCC(=O)c1ccc(OCC(O)CN2CCN(c3cccc(C(F)(F)F)c3)CC2)cc1` (stereo not drawn), for which the B-score is -3.03 (active).

As for `CCOc1ccccc1NC(=O)CCc1ccc(C)o1`, the B-score is 0.759 (inactive).

On to `CCOc1cccc(C(=O)Nc2cccnc2)c1`, for which the B-score is 1.02 (inactive).

For `Nc1nnc(SCCN2C(=O)c3ccccc3S2(=O)=O)s1`, the B-score was 2.64 (active).

On to `O=S(=O)(CCc1nc2ccccc2o1)c1ccc(Cl)cc1`, for which the B-score was -2.24 (active).

`C=CCSc1nc2ccccc2[nH]1`: the B-score is -3.2 (active).

Take `CCC(=O)Nc1ccc2c(c1)nc(CCN1CCN(C)CC1)n2C`: the B-score is 0.254 (inactive).

Regarding `COC(=O)Cc1cc(=O)n(-c2nc3ccccc3s2)[nH]1`, the B-score was 0.181 (inactive).

Turning to `COc1cccc(OCC(O)CN2CCN(CCO)CC2)c1` (stereo not drawn), the B-score was -0.234 (inactive).

For the molecule `Cc1ccc(-c2nn(-c3ccccc3)cc2CN(Cc2ccccc2)C(=O)CCC(=O)O)o1`, the B-score was -0.258 (inactive).

For `CCOC(=O)c1cccc(NC(=O)CN(c2ccc(C)cc2)S(=O)(=O)c2c(C)noc2C)c1`, the B-score was -0.345 (inactive).

Take `CCOC(=O)c1c(C)[nH]c(C(=O)COc2ccc3c(c2)OCO3)c1C`: the B-score is -0.104 (inactive).

Consider `CCN(c1ccc2c(c1)OCO2)S(=O)(=O)c1cc(Br)cc2c1N(C(=O)C1CC1)CC2`, for which the B-score is -0.598 (inactive).

For the molecule `c1ccc(CCN2CN=C(Nc3nc4ccccc4o3)NC2)cc1`, the B-score was 0.0039 (inactive).

Take `O=C(Nc1cccnc1)c1noc2c1CCCCC2`: the B-score is 2.01 (active).

Consider `CC1CCCC(C)N1CCCNC(=O)c1cc2c(=O)n(C)c3ccccc3c2n1C` (stereo not drawn), for which the B-score was -3.75 (active).

Take `CC(=O)N1CCN(C(=O)c2cccc(S(=O)(=O)Nc3ccc(C)cc3)c2)CC1`: the B-score is -0.171 (inactive).

For the molecule `Cc1c(C(=O)OCC(=O)N(CCC#N)c2ccccc2)oc2c1ccc1ccccc12`, the B-score was 0.252 (inactive).

As to `Cc1noc(C)c1CSc1nnc2ccc3ccccc3n12`, the B-score was 0.103 (inactive).

In the case of `O=C(c1ccco1)N1CCN=C1SCc1cccc(Cl)c1`, the B-score is -2.85 (active).

For `COc1cccc(-n2cc(C(=O)O)c3ccccc3c2=O)c1`, the B-score is 1.31 (inactive).

On to `CSc1nnc2c(n1)OC(c1cn(C)c3ccccc13)N(C(C)=O)c1ccccc1-2` (stereo not drawn), for which the B-score was -0.0695 (inactive).

Turning to `CC1(C)CC(=O)C=C(NCCCNC2CCCCC2)C1`, the B-score is -0.705 (inactive).

Turning to `O=C1CCCC2=C1C(c1cccs1)n1nc(SCc3ccccc3)nc1N2` (stereo not drawn), the B-score is 1.97 (inactive).

With `O=C(Cc1cccs1)N1CCCC(c2nc(-c3ccc(S(=O)(=O)N4CCCC4)cc3)no2)C1` (stereo not drawn), the B-score is -2.63 (active).

Regarding `COC(=O)COc1ccc(S(=O)(=O)N2CCOCC2)cc1`, the B-score is 0.524 (inactive).

For `OC(COc1ccc2ccccc2c1)CN1CCOCC1` (stereo not drawn), the B-score was -0.165 (inactive).

As for `COc1ccc(NC(=O)Nc2cccc3cccnc23)cc1`, the B-score was -0.447 (inactive).

Regarding `Cc1ccc(Nc2nc(CSc3nnnn3-c3ccccc3)cc(=O)[nH]2)cc1`, the B-score is -0.208 (inactive).

For `Cc1ccc(S(=O)(=O)N2CCC(C(=O)N[C@@H](C)C(=O)NCc3ccccc3)CC2)cc1`, the B-score was 0.328 (inactive).

On to `CCOc1ccccc1C(=O)NCCCn1ccnc1`, for which the B-score was -0.947 (active).

With `CCc1ccccc1NC(=O)CSc1nnc([C@@H](NC(=O)OC(C)(C)C)C(C)CC)o1` (stereo partly drawn), the B-score was -0.00145 (inactive).

As to `CC(C)c1nnc(NC(=O)C2CCCN2S(=O)(=O)c2ccc(Cl)cc2)s1` (stereo not drawn), the B-score is 0.566 (inactive).

Regarding `Cn1c(=O)c(=O)n(C)c2cc(S(=O)(=O)NCCc3ccccc3)ccc21`, the B-score was 0.991 (inactive).

Turning to `Cc1ccc(Cc2cncc(O)c2)cc1S(=O)(=O)O`, the B-score was -0.895 (inactive).

As for `O=C(Nc1cccnc1)c1ccc2c(c1)OCO2`, the B-score is -0.335 (inactive).

For `O=C(c1cccc(S(=O)(=O)N2CCOCC2)c1)N1CCOCC1`, the B-score is 0.238 (inactive).

Regarding `OC(COc1cccc(OCC(O)CN2CCCC2)c1)CN1CCCC1` (stereo not drawn), the B-score was -0.0676 (inactive).

Turning to `Cc1c(CN2CCC(C)CC2)c(=O)n(-c2ccccc2)n1C`, the B-score was 0.549 (inactive).

In the case of `Cc1nc2ccccc2c2oc(C(=O)NCC3CCCO3)cc12` (stereo not drawn), the B-score was 0.0181 (inactive).

For `CCC(C)(C(=O)NC1CCCC1)N(C(=O)CNC(C)=O)c1ccc(C)cc1` (stereo not drawn), the B-score was 0.0894 (inactive).

As to `CCOc1ccccc1NC(=O)C1CCC(CNc2c(N3CCOCC3)c(=O)c2=O)CC1` (stereo not drawn), the B-score is 0.744 (inactive).

`CC(=O)N1CCN(C(=O)Nc2cccc(C(F)(F)F)c2)CC1`: the B-score is -0.154 (inactive).

Consider `Cn1c(=O)[nH]c(=O)c2c1nc(CN1CCN(c3ccccc3F)CC1)n2CCc1ccccc1`, for which the B-score is -0.0585 (inactive).

Turning to `CCCCCn1c(SCCC(C)C)nc2c1c(=O)[nH]c(=O)n2C`, the B-score was -0.348 (inactive).

As for `O=C(O)c1ccc(-n2cccc2)cc1O`, the B-score is -0.249 (inactive).

With `O=C(COc1ccc(Cl)cc1)Nc1ccccc1CO`, the B-score is 0.609 (inactive).

On to `COc1cc(C2C(C(=O)Nc3ccccc3OC)=C(C)Nc3ncnn32)ccc1O` (stereo not drawn), for which the B-score was -0.653 (inactive).

In the case of `CCc1c(C)sc(NC(=O)c2ccc(Br)o2)c1C(=O)OC`, the B-score was -0.053 (inactive).

Take `CCCN1CCN(C(=O)Cn2ncc3ccccc32)CC1`: the B-score was -0.673 (inactive).

On to `COc1ccc(CCNC(=O)CCCCn2c(=O)[nH]c3ccccc3c2=O)cc1OC`, for which the B-score was -0.359 (inactive).

Regarding `COc1ccc(-c2noc(CN(C)S(=O)(=O)c3ccc(C)cc3)n2)cc1`, the B-score was -3.11 (active).

Take `Cc1cccn2c(=O)c3cc(C#N)c(=NC(=O)c4cccnc4)n(CC4CCCO4)c3nc12` (stereo not drawn): the B-score was -1.9 (active).

As for `O=C(Nc1nnc(-c2ccc(Cl)cc2)o1)c1ccccc1Br`, the B-score is 0.257 (inactive).

Regarding `N#Cc1ccc(OCCN2C(=O)NC3(CCSC3)C2=O)cc1` (stereo not drawn), the B-score was 0.213 (inactive).

For `CCCc1[nH]nc2c1C(c1ccc(OC)c(Cn3nc(C)c(Br)c3C)c1)C(C#N)=C(N)O2` (stereo not drawn), the B-score is -0.527 (inactive).

On to `Cc1ccc(-c2noc(CCC(=O)Nc3ccccc3N3CCN(C)CC3)n2)cc1`, for which the B-score was -3.17 (active).

As for `CCOC(=O)N1CC=C2C(C#N)=C(N)C(C#N)(C#N)[C@H](c3cccs3)[C@H]2C1`, the B-score was 0.673 (inactive).

Turning to `CC(C)(C)OC(=O)c1c(N)n(CCCN2CCCC2=O)c2nc3ccccc3nc12`, the B-score was -1.12 (inactive).

With `O=C(c1ccc(-n2cnnn2)cc1)N1CCN(C(c2ccccc2)c2ccccc2)CC1`, the B-score was -10.9 (active).

Take `CC1CCCN(Cc2nc3c(c(=O)n(C)c(=O)n3C)n2Cc2cccc3ccccc23)C1` (stereo not drawn): the B-score is 0.779 (inactive).

With `COC(=O)COc1ccc2oc(=O)cc(C)c2c1`, the B-score was 0.286 (inactive).

Turning to `Cc1ccc(NC(=O)C2CC(c3ccc(F)cc3)=NO2)cc1` (stereo not drawn), the B-score was 0.326 (inactive).

On to `CCn1c(Cc2ccccc2)nnc1SCC(=O)Nc1ccccc1`, for which the B-score is -0.642 (inactive).

On to `O=S(=O)(Nc1ccc2nc(-c3ccco3)[nH]c2c1)c1ccccc1`, for which the B-score was -0.153 (inactive).

Take `Cc1cc(NC(=O)COc2ccc(Cl)cc2Cl)n(CCC#N)n1`: the B-score is -0.163 (inactive).

Regarding `CCCOc1ccc2c3c(c(=O)oc2c1OCCC)CCC3`, the B-score was -0.182 (inactive).

With `CC12CCC(C(=O)N(CCC#N)CCC#N)(CC1=O)C2(C)C` (stereo not drawn), the B-score was 0.00852 (inactive).

`CCC(=O)c1ccc(OCC(O)CN2C(=O)NC(C)(C)C2=O)cc1` (stereo not drawn): the B-score was 0.82 (active).

With `Cn1nnnc1SCC(=O)N1CCN(C(c2ccccc2)c2ccccc2)CC1`, the B-score is -2.4 (inactive).

Take `Cc1nc2c(-c3ccc(F)cc3)c(C)nn2c(C)c1CCC(=O)N1CCN(c2ccccn2)CC1`: the B-score is -2.78 (active).

Take `CCOC(=O)N1CCC(NC(=O)COc2cc(=O)n(C)c3ccccc23)CC1`: the B-score was 0.854 (inactive).

As for `CCOc1cc(/C=N/n2cnnc2)c(Br)cc1O`, the B-score was 0.717 (inactive).

Turning to `COc1ccc(-c2nnn(Cc3nc(N)nc(N4CCCCC4)n3)n2)cc1`, the B-score is -1.19 (active).

`Cc1cccc(N2CCN(Cc3c(C)n(C)n(-c4ccccc4)c3=O)CC2)c1C`: the B-score was -9.51 (active).

Take `CN(C)CCSc1nc(N)c2c3c(sc2n1)COC(C)(C)C3`: the B-score is 0.0678 (inactive).

Regarding `COC(=O)C(C)Sc1ccc2nnc(-c3cccc(F)c3)n2n1` (stereo not drawn), the B-score is -0.0277 (inactive).

For `C=CCn1c(=S)[nH]c2nc3c(cc2c1=O)COC(C)(C)C3`, the B-score was -2.69 (active).
